The list is not random: actives were taken first. Their share in the collection is about 6%.
D1 ag: Allosteric Agonists of the Human D1 Dopamine Receptor: qHTS | D(1A) dopamine receptor (Homo sapiens), P21728 | HEK293 T-REx D1 cells, calcium flux, agonist mode | activation, % at 2 µM | 360,000 compounds, 1% hits | AID 504660, 2011; in the data active means activation above about 30%; further: 0% is about no effect
Target sequence (P21728 whole entry, looked up): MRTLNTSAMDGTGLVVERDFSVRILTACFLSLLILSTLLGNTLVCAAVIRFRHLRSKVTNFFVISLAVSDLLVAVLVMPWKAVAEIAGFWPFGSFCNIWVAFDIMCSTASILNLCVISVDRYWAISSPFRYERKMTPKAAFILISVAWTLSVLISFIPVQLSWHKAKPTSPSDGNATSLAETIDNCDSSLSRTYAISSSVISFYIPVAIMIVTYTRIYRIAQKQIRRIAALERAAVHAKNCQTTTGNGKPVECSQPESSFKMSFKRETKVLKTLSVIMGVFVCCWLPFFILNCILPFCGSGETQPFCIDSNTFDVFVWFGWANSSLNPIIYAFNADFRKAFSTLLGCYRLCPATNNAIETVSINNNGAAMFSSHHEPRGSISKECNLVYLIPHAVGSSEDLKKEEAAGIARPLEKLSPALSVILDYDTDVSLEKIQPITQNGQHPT
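Inducible HEK293 T-REx D1 cells, force-coupled to calcium signalling, were plated at 4000 cells/well with tetracycline and held overnight at 30 C. After no-wash calcium dye loading, compound-evoked calcium rise over 180 s flagged agonists.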
D3 ag: qHTS of D3 Dopamine Receptor Agonist: qHTS; D(3) dopamine receptor (Homo sapiens), P35462; D3R DiscoveRx beta-arrestin cells, luminescence, 90 min; max activation, %; 410,000 compounds, 0.58% hits; AID 652048, 2013; in the data active means max activation above about 30%; further: 0% is about no effect
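Agonist mode: compounds and dopamine controls were applied to plated cells for 90 min at 37 degrees C after an overnight attachment at 1500 cells/well. Luminescent read-out followed 30 - 60 minutes at room temperature with DiscoveRx detection reagent.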
D1 antag: Antagonist of Human D 1 Dopamine Receptor: qHTS; HEK293 TREx D1 cells, calcium flux, dopamine EC80; hits give low values; D(1A) dopamine receptor (Homo sapiens), P21728; activity change, negative = inhibition, % at 10 µM; 360,000 compounds, 3.2% hits; in the data active means activity change below about -30%; further: on the % scale 0 is the no-effect control and ±100 the full control effect
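Cells carrying a force-coupled, tetracycline-inducible human D1 receptor report calcium flux. Each well gets a 10 s baseline, compound with 180 s monitoring, then an EC80 dopamine stimulus with a second 180 s kinetic read.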
D1 PAM: Potentiators of Human D1 Dopamine Receptor: qHTS | D(1A) dopamine receptor (Homo sapiens), P21728 | HEK293 TREx D1 cells, calcium flux, dopamine EC20 potentiation | potentiation, % at 10 µM | 360,000 compounds, 0.036% hits | AID 504651, 2011; in the data active means potentiation above about 30%; further: 0% is about no effect
DRD3 antagonist: qHTS of D3 Dopamine Receptor Antagonist: qHTS; D3R cells, DiscoveRx beta-arrestin luminescence, antagonist mode; hits give low values; max response, negative = inhibition, %; 360,000 compounds, 2.5% hits; AID 652054, 2013; in the data active means max response below about -50%; inconclusive means no clear call, values can overlap the other calls; further: on the % scale 0 is the no-effect control and ±100 the full control effect
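Cells expressing the human receptor were seeded at 1500 cells/well, incubated overnight at 37 degrees C in 5% CO2, then exposed to library compounds with dopamine controls for 90 minutes at 37 degrees C before luminescent detection.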
* = called active by the depositor; u = inconclusive; x = not tested or not shown.

SMILES	D1 ag	D3 ag	D1 antag	D1 PAM	DRD3 antagonist
COc1cc(N2CCCC2)c(OC)cc1/C=C(/C#N)c1cccc(F)c1	56*	-13	3	-4	u
CCOC(=O)COc1cc2c(C(=O)OCC)c(C)oc2cc1Br	6	35*	5	6	-6
Cc1nc(-n2nc(C)c(Cc3ccccc3Cl)c2C)sc1C(=O)N1CCCCC1C (configuration not stated)	0	-3	-13	2	x
C[C@H](CO)N1C[C@H](C)[C@@H](CN(C)C(=O)Nc2ccccc2)Oc2ccc(NS(=O)(=O)c3ccc(F)cc3)cc2C1=O	x	37*	x	x	13
CCOc1ccc(OCc2ccc(C(=O)N3CCCC(C)C3)cc2)cc1 (configuration not stated)	10	-8	-30*	2	-3
Nc1nc2c(s1)CCc1ccccc1-2	2	4	-10	9	2
Oc1ccc(Br)cc1C1C=C(c2ccc3c(c2)OCO3)NC(c2c(F)cccc2Cl)N1 (configuration not stated)	19	x	-56*	-4	x
CCN(C#N)c1nc(NC(C)C)nc(NC(C)(C)C)n1	51*	2	27	0	4
N#Cc1c(-c2ccc(Cl)cc2)ccn2nc(C3CCCCC3)nc12	-3	7	-31*	-4	-19
CC(C)c1ccc(NC(=O)CCCN2C(=S)NC(C)(C)CC2C)cc1 (configuration not stated)	7	7	-33*	-12	8
COc1ccccc1CNCC(=O)Nc1cc(S(=O)(=O)N2CCCCC2)ccc1C	x	15	x	x	-51*
Cc1nn(-c2cccc(Cl)c2)c2c1C(c1ccncc1)C(C#N)=C(N)O2 (configuration not stated)	3	-6	1	-1	u
CCOc1ccc(NC(=O)CN(C)C(=O)c2ccc(OCC3CCCO3)cc2)cc1OCC (configuration not stated)	1	1	-42*	-10	7
Cc1cc(C)nc(SCC(=O)NCC2COc3ccccc3O2)n1 (configuration not stated)	2	5	2	-7	-14
CCOC(=O)c1c(/N=C/C2C(=O)CC(C)(C)CC2=O)sc2c1CCCC2	0	-9	-4	-2	-9
Cc1cccc(N2CCN(Cc3ccoc3)CC2)c1C	1	-32	3	-9	-87*
COc1ccc(C(=O)N2CCN(CCNC(=O)C(=O)Nc3ccc(Br)cc3)CC2)cc1	3	-21	-24	-5	7
Cn1c(=N)n(CC(=O)O)c2ccccc21	7	-4	-11	5	-62*
COc1ccc(-c2cn3cccnc3n2)cc1NC(=O)c1cc(C)cc(C)c1	-1	0	-87*	2	x
Cc1ccccc1-n1nc(CO)c(C(=O)NCc2cccnc2)n1	-1	2	-22	-1	x
COC(=O)c1c(-c2ccc(N(C)C)cc2)sc2ccc(OC)cc12	x	134*	x	x	175
CCCCCC1NC(=O)NC1CCCCCC(=O)O (configuration not stated)	1	7	-8	2	5
c1ccc(CCCCNCC2COc3ccccc3O2)cc1 (configuration not stated)	10	-8	-8	-4	-91*
Cc1ccccc1NC(=O)C(=O)NCC(c1ccc2c(c1)OCO2)N1CCN(c2ccccc2)CC1 (configuration not stated)	1	3	-13	-4	x
COc1ccccc1OCc1nnc(-c2ccccc2)o1	-1	8	2	1	x
SMILES	D1 ag	D3 ag	D1 antag	D1 PAM	DRD3 antagonist
Nc1ncc(S(=O)(=O)c2ccc([N+](=O)[O-])cc2)s1	x	21	x	x	-5
CCOc1ccc(CNCCSc2nnnn2C)cc1OC	-1	0	-10	-1	x
Cc1ccc(C(=O)NCc2ccc(F)cc2)cc1NC(=O)c1nsc2ccccc12	6	7	-20	-2	x
Cc1ccc(NC(=O)c2cc(S(=O)(=O)NC3CCCCC3)ccc2F)cc1Cl	0	-14	-9	-1	x
O=C(CSCc1ccccc1)N1CCN(c2ccc(F)cc2)CC1	8	-22	-11	-5	-19
Cc1ccc(CSc2nc3ccc(NC(=O)C(C)C)cc3s2)cc1	6	-3	-12	-2	x
CCN1CCN(C(=O)c2cc3cc([N+](=O)[O-])ccc3oc2=O)CC1	0	3	-36*	-11	-5
COC(=O)Sc1nc(N2CCOCC2)c2c(c1C#N)CC(C)(C)OC2	1	-1	5	1	-57*
COc1cccc(Nc2cc(C)nc3ccccc23)c1	7	-2	-19	-8	-56*
Cc1cc(C)nc(SCC(=O)Nc2ccc(S(=O)(=O)Nc3ncccn3)cc2)n1	2	34*	-20	-3	4
Cc1ccn2c(c1)nc(=O)c1cc(S(=O)(=O)N3CCCCC3)c(Cl)cc12	-1	6	-8	-3	x
CCn1c(C(=O)N2CCC(C(=O)NCCc3ccc(OC)cc3OC)CC2)cc2sccc21	11	5	-11	-4	x
COC(=O)c1cc(NC(=O)c2ccc3c(c2)N(Cc2cccc(Cl)c2)C(=O)c2ccccc2S3=O)cc(C(=O)OC)c1 (configuration not stated)	3	6	3	-5	x
O=[N+]([O-])c1cc(Br)c(O)c(/C=N/Nc2nnnn2-c2cccc3ccccc23)c1	21	-53	-20	-2	-85*
S=c1[nH]nc(-c2ccco2)n1/N=C/C=C/c1ccccc1	1	-13	-12	-5	-64*
Cc1ccc(NC(=O)CCCNC(=O)c2ccc(Cl)cc2)c(O)c1	3	-7	-32*	1	6
COc1ccc(-n2sc3ccc(F)cc3c2=O)cc1	9	-43	-4	1	-55*
Fc1cccc(CSc2nc(NCCc3ccccc3)c3ccccc3n2)c1	24	7	-46*	-5	x
Cc1cccc(NC(=O)C2CCCN(S(=O)(=O)c3cnc[nH]3)C2)c1C (configuration not stated)	1	2	-2	1	x
COc1cc2c(C(=O)NCc3ccc4c(c3)OCO4)cn(C)c(=O)c2cc1OC	0	2	-31*	-4	52
COc1ccc(NS(=O)(=O)c2ccc(N/N=C(\C)c3ccncc3)c([N+](=O)[O-])c2)cc1	6	-12	-6	-4	-65*
NC(=O)C1(N2CCCCC2)CCN(CC(=O)Nc2cc(Cl)ccc2Cl)CC1	-1	-62	-13	-6	-88*
COc1ccccc1/C=C/C=N/n1c(-c2ccc(Cl)cc2)n[nH]c1=S	2	-18	3	-3	-63*
CCOC(=O)c1c(C)[nH]c(CCC(=O)Nc2cc(C)cc(C)c2)c1C	3	-10	0	-4	x
CCN(CC)C(=O)CSc1nnc(-c2cccs2)n1Cc1ccco1	3	-2	-32*	-6	10
c1csc(-c2csc3ncnc(NCCCN4CCOCC4)c23)c1	1	-17	-11	-4	-56*
O=C(C1CC1)N1CCN=C1SCc1ccccc1Cl	2	-7	6	x	-60*

Screening results from PubChem BioAssay.
